# Screen size: about 69,000 compounds; about 950 (1.4%) showed an effect of 50% or more. Only a selection was taken, and strong results are over-represented in it overall.
# System: Mycobacterium tuberculosis
# Experiment: Cornell M. t heat shock assay; note: in the data most compounds retested in dose-response had high values
# Type: functional, organism-based
# Parameters: dose or concentration left out as unconfirmed
row,SMILES,Percent Effect [%]
1,COc1ccccc1[C@@H]1CN(Cc2cc(C(C)(C)C)[nH]n2)C[C@H]1C(=O)O,79.87
2,CC(Cn1cccn1)NCc1csc2c1CCCC2 (stereo unspecified),-4.744
3,CC[C@H]1CN2CC[C@H]1C[C@@H]2CNCc1ccc(OC)cc1,-7.267
4,Cc1cc(C(=O)NC2=NCCS2)c(C)n1-c1ccccn1,4.567
5,Cl.O=C(Nc1nc2c(s1)CNCC2)C1CC1,12.02
6,Cc1nn(C)c2nc(N(Cc3ccccn3)CC3CCCO3)sc12 (stereo unspecified),-20.31
7,Cc1cc(C)n(-c2ccc(NCCNS(=O)(=O)c3ccccc3)nn2)n1,7.275
8,O=S1(=O)C[C@@H]2[C@H](C1)N(Cc1cc(Cl)cc(Cl)c1)CCN2CC1CC1,99.37
9,Cc1noc(NC(=O)c2ccc(OC(F)(F)F)cc2)n1,102.9
10,CC(C)CC(NC(=O)c1ccco1)c1nnc2ccccn12 (stereo unspecified),66.07
11,Cn1cc(C2CC(=O)NC23CCN(Cc2cccc(F)c2)CC3)cn1.O=C(O)C(F)(F)F (stereo unspecified),-23.11
12,O=C(NC(Cc1ccsc1)c1nccs1)C1CC1 (stereo unspecified),-16.41
13,O=C(NC1CCCCC1)c1nnc2ccc(N3CCOCC3)cc2n1,8.79
14,O=C(O)C(F)(F)F.O=C(c1cc(C2CC2)on1)N1C[C@@H]2COC[C@]2(COc2cccnc2)C1,24.08
15,Cl.O=C1N(Cc2cccc(Cl)c2)CCC12CCCNC2 (stereo unspecified),-6.247
16,CC(C)n1nccc1NC(=O)CN1CCc2sccc2C1,-0.741
17,CN(C)C[C@]12COC[C@H]1CN(C(=O)CCc1ccccc1)C2.O=C(O)C(F)(F)F,-31.23
18,CN(C)c1nc(N)nc(CN2CCCC(c3ccccc3)CC2)n1 (stereo unspecified),-13.13
19,CCOCC(=O)Nc1ncn(Cc2cccc(Br)c2)n1,-16.14
20,Cc1ccccc1CN1C[C@@H]2COC[C@]2(CNC(=O)C2CCC2)C1.O=C(O)C(F)(F)F,17.62
21,CCn1c(NCc2ccccc2)nc2c(C)nn(C)c2c1=O,12.91
22,COC(=O)N1CCC2(CC1)N=C(CCC(C)C)NC2=O,95.71
23,Cc1csc(CN2C[C@@H]3COC[C@]3(COCC(=O)N(C)C)C2)n1.O=C(O)C(F)(F)F,-22.07
24,CC(C)(C)c1n[nH]cc1CNCC1CCN(CC(F)(F)F)C1.Cl (stereo unspecified),-7.348
25,CO[C@@H]1CO[C@@]2(CCCN(Cc3nc(C)cs3)C2)C1.O=C(O)C(F)(F)F,0.7459
26,COCc1nnc(C(=O)N(C)Cc2ccc(OC)cc2)o1,51.18

# Reference: ChEMBL document CHEMBL3988442, “University of Dundee, Small-Polar-MMV Screening Library” (2021)
